# IL1B secr inh = blocks inflammasome-driven IL-1 beta release | AID 743279 | actives 4.7% (n = 360,000) | activity change, % at 57.5 µM | THP-1 LPS/ATP IL-1B secretion, AlphaLISA, 16 h; stronger effect = lower value; in the data active = activity change below about -50%; inconclusive = mostly about -30% to -49%
#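 THP-1 cells pretreated 1 hr with compounds (up to 57.5 uM final), then stimulated with LPS (250 ng/mL final) plus ATP (1.25 mM final); secreted IL-1B measured by AlphaLISA after 16 hr, decreased signal indicating inhibition.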
# TDP1 cell noCPT = qHTS for Inhibitors of human tyrosyl-DNA phosphodiesterase 1 (TDP1): qHTS in cells in absence of CPT. DT40 Tdp1-/- hTDP1 cells, no CPT, ATP luminescence, 48 h. Potency, µM (titrated, usually from 46.2 µM), for inactives: top-dose activity change, negative = growth inhibition, hits mostly inhibitors. actives 15% (n = 420,000). AID 686978, 2013; also: potency is read from the fitted curve at half-maximal effect; nearly all actives have a fitted effect of over 55% in size
#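 A cellular qHTS used chicken DT40 cells lacking endogenous Tdp1 but carrying stably transfected human TDP1. Compounds were applied without camptothecin, and cell growth kinetics were judged by ATP-dependent luminescence after ≥48 hr.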
# TDP1 cell CPT = growth inhibition of DT40 Tdp1-/-;hTDP1 cells with camptothecin (screen for TDP1 inhibitors). chicken DT40 Tdp1-/-;hTDP1 cells + 20 nM CPT, ATP luminescence, 48 h. Potency, µM (titrated, usually from 46.2 µM), for inactives: at the top dose activity change, negative = growth inhibition, actives largely listed as inhibitors. actives 12% (n = 420,000). AID 686979; also: potency is read from the fitted curve at half-maximal effect; nearly all actives have a fitted effect of over 55% in size
#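 Chicken DT40 Tdp1-/- cells stably complemented with human TDP1 were seeded at 400 cells/well in medium containing 20 nM camptothecin, exposed to pin-transferred compounds, and grown at 37 °C for at least 48 hr. Viability was read as ATP luminescence.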
# CtBP-E1A inh = CtBP/E1A binding inhibition | AlphaScreen GST-E1A/His-CtBP binding, 1536-well; stronger effect = lower value | actives 0.49% (n = 340,000) | activity change, % (no concentration beside the values); in the data active = activity change below about -65%; inconclusive = mostly about -30% to -63%
#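 GST-E1A and His-tagged CtBP (125 nM each as 5X stock) were preincubated with pin-transferred compound for 2 h at 37 °C in the dark, then glutathione donor and nickel acceptor beads were added for 1 h before AlphaScreen reading.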
# TDP1 block = inhibitors of human tyrosyl-DNA phosphodiesterase TDP1; Q9NUW8; recombinant TDP1, AlphaScreen DNA substrate cleavage; Potency, µM (highest dose often 130 µM), inactives show at the top dose activity change, negative = inhibition, actives largely listed as inhibitors; actives 0.28% (n = 350,000); AID 485290; also: potency is read from the fitted curve at half-maximal effect; nearly all actives have a fitted effect of over 40% in size
# Target sequence (Q9NUW8 whole entry, looked up): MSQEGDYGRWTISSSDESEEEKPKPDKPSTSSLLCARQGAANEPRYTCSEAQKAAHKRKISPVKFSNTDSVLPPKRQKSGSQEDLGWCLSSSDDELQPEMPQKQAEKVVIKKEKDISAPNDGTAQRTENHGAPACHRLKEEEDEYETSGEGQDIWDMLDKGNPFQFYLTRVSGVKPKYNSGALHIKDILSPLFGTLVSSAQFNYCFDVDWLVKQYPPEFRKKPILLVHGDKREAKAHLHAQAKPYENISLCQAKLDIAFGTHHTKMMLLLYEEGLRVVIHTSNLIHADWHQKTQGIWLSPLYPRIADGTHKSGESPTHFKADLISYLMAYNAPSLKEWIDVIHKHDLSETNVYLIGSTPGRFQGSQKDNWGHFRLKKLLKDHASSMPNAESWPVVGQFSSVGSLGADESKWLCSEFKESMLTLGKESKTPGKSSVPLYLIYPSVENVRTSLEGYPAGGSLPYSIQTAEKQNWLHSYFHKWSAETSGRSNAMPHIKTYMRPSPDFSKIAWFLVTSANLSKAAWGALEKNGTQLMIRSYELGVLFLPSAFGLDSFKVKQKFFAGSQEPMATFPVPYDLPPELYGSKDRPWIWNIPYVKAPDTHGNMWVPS
#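 Steps: enzyme plus compound, 15 min RT; add biotin/phosphotyrosine-FITC oligonucleotide (15 nM final), react 5 min; add donor/acceptor beads (10 ug/ml final), 10 min; read AlphaScreen. Tdp1 at 1 nM final.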
# Six1-Eya2 inh = blocks human Six1 binding to Eya2 | activity change, % (test concentration not listed) | Q15475+O00167 | AlphaScreen GST-Six1/His-Eya2 binding, biochemical; stronger effect = lower value | actives 0.56% (n = 360,000); in the data active = activity change below about -65%; inconclusive = mostly about -30% to -63%
#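 Homogeneous AlphaScreen proximity assay pairing GST-Six1 with His-tagged Eya2 (added as 5X mix: 250 nM and 500 nM) in 50 mM Tris pH 8.0, 300 mM NaCl, 1 mM TCEP. Glutathione donor and nickel acceptor beads; 1 h, 37 °C, dark.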
# Starred values were filed as active, the others as inactive; ? = inconclusive; nt = no result shown; [ ] = another dose, or the depositor's remark. Rows were chosen to be rich in hits. Some 18% of all compounds tested hit in one or more screens of this group. Unless noted, calls follow the shape of the dose curve; as a rule, active = well fitted curve in the direction sought with a large enough effect; inconclusive = small, poorly fitted or top-dose-only effect, or another doubt; inactive = no such curve, though single readings can be large; an effect the other way counts as inactive or inconclusive. % is scaled to controls: 0 for no effect and ±100 for the full control effect.
SMILES,IL1B secr inh,TDP1 cell noCPT,TDP1 cell CPT,CtBP-E1A inh,TDP1 block,Six1-Eya2 inh
Cc1cc(C(=O)Nc2nnc(-c3ccccc3)s2)no1,7,-15%,4%,0,8%,2
CCN(CC)CCNc1ccc(CO)c2oc3ccccc3c(=O)c12,-55*,8.2µM*,8.2µM*,5,nt,?
Cc1cc(Cl)ccc1Oc1nccc(N(C)C)c1C#N,-70*,16µM*,?,5,4%,10
COc1ccc(-c2nnc(SC(C)C(=O)NCc3ccc4c(c3)OCO4)n2Cc2ccco2)cc1 (configuration not stated),-14,15µM*,?,-3,4%,-13
CCOC(=O)[C@]12CCCC=C1N(Cc1ccc(Cl)cc1Cl)C(=O)[C@H](CC(=O)NCCCN1CCCC1=O)C2,-17,?,?,0,nt,6
Cc1ccc(S(=O)(=O)N(C(=O)c2ccncc2)c2ccc3oc4c(c3c2)CCCC4)cc1[N+](=O)[O-],9,-8%,-2%,-14,8%,-23
CN(C)CCCn1cnc2c1c(=O)[nH]c(=O)n2Cc1ccccc1,-1,0%,4%,-20,nt,-1
CCC(C(=O)Nc1cc(Cl)c(OC)cc1OC)c1ccccc1 (configuration not stated),-1,?,?,-4,4%,0
Cc1ccc(NC(=O)COC(=O)C2CCC2)cc1S(=O)(=O)N1CCCCC1,-6,-2%,10%,-12,0%,7
Cc1nnc(OCc2nc3ccccc3n2C)c2ccccc12,-19,?,?,-5,4%,13
COC(=O)C1=NNCC12CC(=O)N(c1ccc(Br)cc1)C2=O (configuration not stated),-4,-19%,29%,0,5%,5
CCOc1ccc(C2Nc3ccc4ccccc4c3-c3c2c(=O)oc2ccccc32)cc1 (configuration not stated),-55*,?,?,11,-1%,12
O=C(N/N=C/c1cc([N+](=O)[O-])ccc1O)c1cccc(N2CCCC2=O)c1,162,10µM*,15µM*,-93*,4%,-91*
CCOc1ccc2nc(SCC(=O)N3CCCc4ccccc43)sc2c1,31,?,?,11,-4%,5
O=c1nc(-c2ccccc2)c2cc(Br)ccc2[nH]1,-24,0.23µM*,0.33µM*,-24,nt,-9
COC(=O)COc1ccccc1/C=C1/NC(=O)NC1=O,-71*,-11%,9%,2,1%,-15
COc1ccc(NC2=NC(=S)N(c3ccccc3C)C23CCCCC3)cc1,-15,26µM*,23µM*,-9,6%,-8
[O-][n+]1ccc(C2CC2)cc1,-12,-24%,?,5,9%,4
Cc1cccc(N2CCN(C(=O)c3cccn3-c3nnc(N4CCCCC4)s3)CC2)c1C,nt,23µM*,23µM*,nt,8%,nt
CCOc1ccc(C(=O)N(CC(=O)Nc2cccc(C)c2C)CC2CCCO2)cc1OC (configuration not stated),-3,-27%,?,8,1%,-1
O=C(NN=Cc1ccc(F)cc1)C1CC1,-1,2%,2%,6,nt,3
Cc1nnc(C)c2c(C)n(-c3ccccc3N)c(C)c12,-3,?,21µM*,-5,2%,-17
CC1=C(C(=O)N2CCOCC2)CC(CC(=O)NCc2ccco2)C(=O)N1Cc1ccccc1 (configuration not stated),10,?,-4%,-2,nt,7
Cc1ccc(Nc2nc3ccccc3c3nncn23)c(Cl)c1,nt,-25%,-24%,nt,-2%[12.3 µM],nt
O=c1[nH]c(SCc2ccc(Cl)cc2)nc2ccccc12,10,-11%,-22%,3,-5%,3
SMILES,IL1B secr inh,TDP1 cell noCPT,TDP1 cell CPT,CtBP-E1A inh,TDP1 block,Six1-Eya2 inh
CCCC(=O)NC(=S)N1CCN(c2ccc([N+](=O)[O-])cc2)CC1,11,-22%,-15%,7,1%,2
Cc1nc(NC(=O)CSc2nnc(-c3ccccc3)c(-c3ccccc3)n2)c(Cl)cc1Cl,5,26µM*,23µM*,-26,3%,-6
CC(C)CC(=O)O/N=C1\C(=O)N(Cc2ccc(Cl)cc2)c2ccc([N+](=O)[O-])cc21,nt,nt,nt,nt,7%,nt
CCOC(=O)c1noc2c1CCC2,2,14%,22%,-4,nt,6
COc1cc2c(-c3ccccc3)c(C)oc2cc1/C=N/NC(N)=S,14,?,?,nt,nt,2
COCCn1c(=S)[nH]c2cc(C(=O)N3CCN(C4CCCCC4)CC3)ccc2c1=O,24,?,?,5,nt,7
CCCCCOC(=O)CSc1nc2c(c(=O)[nH]c(=O)n2C)n1CCc1ccccc1,16,?,?,7,6%,-3
CCn1c(N2CCN(C(=S)NCCc3ccccc3)CC2)nc2ccccc21,?,26µM*,?,-9,4%,-10
CCOc1ccc(C(=O)NCC(=O)N2CCN(C/C=C/c3ccccc3)CC2)cc1OCC,4,16µM*,?,-3,nt,1
CC(=O)Nc1cccc(NC(=O)c2cccc(OCc3ccccc3)c2)c1,68,18µM*,21µM*,3,nt,?
COc1ccc(NC(=O)CSc2nc3nc(C)c(Cc4ccc(C)cc4)c(C)n3n2)cc1OC,nt,?,?,nt,8%,nt
CCc1ccc(C(=O)COC(=O)C(Cc2ccccc2)NC(=O)C2CCC(C)CC2)cc1 (configuration not stated),0,-23%,1%,0,4%,5
Cc1ccccc1OCC(=O)Nc1ccc2c(c1)Cc1ccccc1-2,-8,-17%,-6%,-2,1%,5
COc1ccccc1NC(=O)N1CCN(c2ccnc3cc(Cl)ccc23)CC1,-75*,16µM*,?,-14,4%,-15
O=C(Cc1ccc(NC(=O)C2CCCN(C(=O)C3CCCCC3)C2)cc1)Nc1cccc(C(=O)N2CCCC2)c1 (configuration not stated),24,?,29µM*,-21,nt,-1
CC(C)CCNC(=O)C1CCN(c2nc3ccc(Cl)cc3[nH]2)CC1,nt,?,?,nt,3%,nt
COc1ccc(CC(N)c2csc(Nc3cc(Oc4ccccc4)ncn3)n2)cc1 (configuration not stated),nt,12µM*,16µM*,-19,nt,-9

# Source: PubChem BioAssay (National Center for Advancing Translational Sciences (NCATS))
